# Assay outcomes: PubChem BioAssay, National Center for Advancing Translational Sciences (NCATS)
# A selection: hits, their analogues and other compounds. The true share with any hit is near 3%.
# Sm TGR inh – inhibitors of Schistosoma mansoni thioredoxin glutathione reductase. purified TGR, DTNB reduction, TNB absorbance 405 nm. Potency, µM (doses to about 114 µM), inactives show at the highest dose activity change, negative = inhibition, actives largely listed as inhibitors. 360,000 compounds, 3% hits. AID 485364; further: nearly all actives have a fitted effect of over 60% in size
#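 First, TGR (20 nM dispensed) and NADPH were mixed with compound. Second, a 15 min room-temperature incubation followed. Third, further NADPH and then DTNB were added to start the reaction. Finally, TNB absorbance was monitored kinetically.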
# RE007 growth inh – less growth of the S. pombe RE007 Vpr strain. S. pombe RE007 Vpr strain, BacTiter-Glo ATP luminescence, 24 h. Potency, µM (top dose mostly 92.2 µM), for inactives: top-dose activity change, negative = less growth, usual class: inhibitors. 360,000 compounds, 0.21% hits; active means well fitted falling curve with a large enough effect; inconclusive means small, poorly fitted or top-dose-only effect; inactive means no such curve, though single readings can be large or run the other way; further: nearly all actives have a fitted effect of over 50% in size
#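 Fission yeast RE007 carrying one integrated HIV-1 vpr copy, seeded at OD 0.01 in PMG+AL medium with 23 nL pinned compound. Grown 24 h at 30 degrees; viability read by BacTiter-Glo luminescence after 5 min.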
# TbPYK inhibitor – inhibitors of Trypanosoma brucei pyruvate kinase. TbPYK enzyme, Kinase-Glo Plus ATP luminescence, 45 min. Potency, µM (series often up to 76.8 µM), without a hit: at the highest dose activity, negative = inhibition, usual class: inhibitors. 410,000 compounds, 0.12% hits. AID 624173; further: nearly all actives have a fitted effect of over 50% in size
#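 Screened from lowest to highest concentration, compounds were pinned into TbPYK/substrate mixtures, and ADP (130 uM final) was added. Plates sat at room temperature for 45 min prior to Kinase-Glo Plus detection by luminescence.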
# LmPK inh – inhibitors of Leishmania mexicana pyruvate kinase | 290,000 compounds, 0.37% hits | Q27686 | Potency, µM (doses to about 57.5 µM), for inactives: at the highest dose activity change, negative = inhibition, actives largely listed as inhibitors | purified LmPK, Kinase-Glo ATP luminescence, 1 h
# Target sequence (Q27686 whole entry, looked up): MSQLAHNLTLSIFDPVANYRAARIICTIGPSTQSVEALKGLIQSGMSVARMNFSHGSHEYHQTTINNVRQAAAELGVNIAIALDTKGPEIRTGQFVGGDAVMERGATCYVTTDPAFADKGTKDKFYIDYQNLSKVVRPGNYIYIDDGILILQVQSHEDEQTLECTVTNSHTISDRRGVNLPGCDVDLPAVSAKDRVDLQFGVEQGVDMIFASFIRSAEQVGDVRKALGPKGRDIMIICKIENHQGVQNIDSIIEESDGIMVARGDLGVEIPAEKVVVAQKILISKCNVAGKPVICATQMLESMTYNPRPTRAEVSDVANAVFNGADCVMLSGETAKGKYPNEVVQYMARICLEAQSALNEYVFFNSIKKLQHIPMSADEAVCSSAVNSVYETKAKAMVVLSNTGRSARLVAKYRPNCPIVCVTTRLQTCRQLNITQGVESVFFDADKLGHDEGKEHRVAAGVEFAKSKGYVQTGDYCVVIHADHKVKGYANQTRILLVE
#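 In 50 mM imidazole pH 7.2 with 7 mM MgCl2, LmPK (0.1 nM) turned over PEP (0.5 mM) and ADP (0.1 mM) for 1 h at room temperature. Luciferase read-out of ATP.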
# * hit, by the source's call; ? = inconclusive; . = no result given; [ ] = remark or other dose. Unless noted, the call rests on the fitted dose curve; in most records, active means well fitted curve in the direction sought with a large enough effect; inconclusive means small, poorly fitted or top-dose-only effect, or another doubt; inactive means no such curve, though single readings can be large; an effect the other way counts as inactive or inconclusive. On the % scale 0 is the no-effect control and ±100 the full control effect; potency means the concentration at half of the fitted maximal effect.
SMILES,Sm TGR inh,RE007 growth inh,TbPYK inhibitor,LmPK inh
CC(C)NC(=O)N1CCCC2(CCN(C(=O)c3ccco3)CC2)C1,.,.,2%,.
O=C(/C=C/c1ccc2c(c1)OCO2)NCCCN1CCOCC1,0%,2%,-4%,-9%
N#Cc1cccc(NC(=O)N2CC3(CCN(C(=O)c4cc(C(F)(F)F)cc(C(F)(F)F)c4)CC3)C2)c1,.,.,-7%,.
O=C1C2C3C=CC(CC3)C2C(=O)N1c1ccc([N+](=O)[O-])cc1 (configuration not stated),20µM*,10%,1%,-9%
CCOc1ccc(CNC(=O)C2CCN(S(=O)(=O)c3cn(C)cn3)CC2)cc1OC,0%,.,-13%,.
CC(C)Nc1nc2c(S(=O)(=O)c3cccc(Cl)c3)nnn2c2ccsc12,1%,.,-3%,.
Cc1ccc2c(c1)Oc1ccc(NC(=O)CCl)cc1C(=O)N2,11µM*,-10%,-6%,1%
Cc1cc(N)ccc1N1CCCC1,5µM*,-10%,6%,-12%
CC(/C=N/n1cnnc1)=C\c1ccco1,35µM*,-1%,0%,-6%
COc1ccc(S[C@@H](CCN2CC[C@H](C)CCC2=O)c2ccccc2)cc1,40µM*,17%,1%,.
COc1ccc(C(=O)O/N=C(\C)c2nccs2)cc1,8%,-16%,?,7.9µM*
Cc1ccccc1NC(=O)c1c(NC(=O)Cc2ccccc2)sc2c1CCC2,-4%,.,-4%,.
CCN(CC(=O)Nc1ccc(NC(C)=O)cc1)CC(=O)Nc1cccc2ccccc12,.,-8%,-2%,.
COc1cc2c(cc1OC)C(c1ccc(-c3cc(Cl)ccc3Cl)o1)=NCC2,-4%,0%,-5%,0%
COC(=O)CCCC1=CC2=C(c3ccccc3)C(=O)C(C)(OC(=O)C3CCCC3)C(=O)C2=CN1CCCCO (configuration not stated),41%,-14%,-3%,-8%[11.5 µM]
O=C(OC(C(=O)NCc1cccs1)c1ccccc1Cl)c1ccco1 (configuration not stated),45µM*,2%,-21%,9%
Cn1c(Cc2csc(N)n2)nnc1SCC(=O)NC1CCCCC1,40µM*,24%,-7%,-2%
CCOc1ccc(N2C(=O)CC(N3CCN(c4ccc(Cl)cc4)CC3)C2=O)cc1 (configuration not stated),3.2µM*,-2%,-13%,1%
COc1cccc(CNC(=O)c2ccc(-c3nc(CS(=O)c4ccccc4)c(C)o3)cc2)c1 (configuration not stated),?,.,-8%,.
C/C(=N\Nc1ccc(C)c(Cl)c1)c1cccnc1,14µM*,2%,-1%,-5%
CC(C(=O)N(C)C1CCS(=O)(=O)C1)N1C(=O)/C(=C/c2ccc(F)cc2)SC1=S (configuration not stated),-27%,-13%,4%,10%
COc1ccc(OCc2nnc(SCC(=O)NCc3ccco3)o2)cc1,1%,-4%,-4%,-5%
Cc1cccc2cc(C3CC(c4ccco4)=NN3S(=O)(=O)c3ccccc3)c(Cl)nc12 (configuration not stated),-9%,-1%,1%,2%
COCCNC(=O)/C(C#N)=C/c1ccc(O)cc1,-9%,?,?,13µM*
COc1ccc(-c2nc(CN3CCC(C(=O)NCCCN4CCN(c5ccccc5F)CC4)CC3)c(C)o2)cc1OC,-1%,.,10%,.
SMILES,Sm TGR inh,RE007 growth inh,TbPYK inhibitor,LmPK inh
COCCNC(=O)CCC1CCN(C/C=C/c2ccccc2OC)CC1,5%,0%,3%,-1%
NC(=O)[C@@H]1[C@@H]2C(=O)N(c3ccc(F)cc3)C(=O)[C@@H]2[C@H]2C=Cc3ccccc3N21,32µM*,2%,-17%,-6%
COc1ccc(C(=O)NCC23C=CC(O2)C2C(=O)N(Cc4ccccc4)C(=O)C23)cc1 (configuration not stated),3.5µM*,25µM*,-2%,0%
O=[N+]([O-])c1ccc(C2Nc3cccc4cccc(c34)N2)cc1,20µM*,-4%,-14%,-1%
CCOC(=O)C1=C(O)c2ccccc2C(=O)/C1=C\c1ccc(C)cc1,3.5µM*,?,?,-2%
CC(C)CN1CCN(C(=O)CCc2nnc(Cc3c[nH]c4ccccc34)o2)[C@@H](C)C1=O,20µM*,-14%,-9%,3%
CC/C(O)=N/S(=O)(=O)c1ccc(-c2c(-c3ccccc3)noc2C)cc1,.,.,3%,.
CC(Sc1nc2ncc(Cl)cc2[nH]1)C(=O)Nc1ccc(C(N)=O)cc1 (configuration not stated),0%,-4%,0%,.
Cc1cc(C)c2c(NC(=O)CCl)nn(C)c2n1,32µM*,13%,0%,-3%
COc1cc(/C=N/c2oc(C)c(C)c2C#N)cc(Br)c1O,11µM*,14%,-3%,-9%
COc1ccccc1NC(=O)C1=C(C)Nc2ncnn2C1c1ccc[nH]1 (configuration not stated),40µM*,.,-13%,.
CCCCCCCCCCCCCCCC(=O)O[C@H]1[C@@H](O)[C@@H](O)[C@@H]([C@H](NC(=O)[C@@H]2C[C@@H](CCC)CN2C)[C@H](C)Cl)O[C@@H]1SC,.,.,5%,.
CCC(c1nnnn1CCc1ccccc1)N(Cc1ccco1)Cc1cc2cccc(C)c2[nH]c1=O (configuration not stated),-19%,-3%,-4%,0%
CC#CCN1c2ccccc2[C@]23C[C@@H](C(=O)OC)N(S(=O)(=O)c4cccs4)C2=NC(C(=O)OC)=C(C(=O)OC)[C@H]13,.,.,.,2%[11.5 µM]
O=C(COC(=O)/C=C/c1ccc(Br)o1)NCCCN1CCCC1=O,32µM*,-19%,3%,1%
CCN1CCN(c2cc(N3CCN(C(=O)c4ccco4)CC3)c3c4c(onc24)-c2ccccc2C3=O)CC1,7.1µM*,-19%,-13%,-6%
O=C(/C=C/c1ccco1)NC(=S)Nc1cccc(C(=O)O)c1,4.5µM*,2%,-22%,10%
Cn1cnc([N+](=O)[O-])c1S(=O)(=O)Oc1cccc2ccccc12,.,-7%,1%,.
O=[N+]([O-])c1cc(/C=N\Nc2nccs2)ccc1O,28µM*,.,.,?
Cc1cc(C)cc(NC(=O)CCc2nnc3n(C)c(=O)c4sccc4n23)c1,13%,.,-2%,.
COC(=O)C1=C(C(=O)OC)[C@@H]2Nc3ccccc3[C@@]23C[C@@H](C(=O)OC)N(S(=O)(=O)c2ccc(OC)cc2)C3=N1,.,.,.,3%[11.5 µM]
O=C1OCCN1CCNCc1cn(-c2ccc(F)cc2)nc1-c1ccccc1Cl,?,-8%,2%,3%
CC(C)(O)C#Cc1ccc([C@@H]2C[C@H]3CN(c4ccccc4)C(=O)[C@]34CCCN24)s1,-35%[57.1 µM],6%,-3%,0%
CCCn1c(=O)c2sccc2n2c(CCCC(=O)Nc3ccc(Oc4ccccc4)cc3)nnc12,3%,.,-8%,.
COc1ccc(N2C(=O)CC(Sc3nnc(-c4ccccc4)o3)C2=O)cc1 (configuration not stated),3.5µM*,-14%[3.69 µM],.,2%
O=C(O)CCc1ccc(-c2cccs2)n1Cc1ccco1,?,-8%,-6%,5%
Cc1nc2c(o1)C(=O)c1ccccc1C2=Nc1ccccc1,.,7.1µM*,-2%,.
